Compounds with a hit are over-represented: about 6.2% of the library has one in this group of screens.
NR3A LBD binder – NR3A (human) ligand-binding domain modulation; NR3A LBD differential scanning fluorimetry, Tm shift; 0% = protein alone, 100% = glycine-bound protein; AID 1259313; 340,000 compounds, 2.5% hits; Tm shift relative to glycine control, % at 25 µM;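 active means melting temperature shift of at least 10% of the positive control shift, at one fixed dose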
AHR activator – human AHR activation | AID 2796 | 320,000 compounds, 2.5% hits | AHR-responsive luciferase reporter cells, luminescence | activation, % at 5 µM | P35869; in the data active means activation above about 47%;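 further: 0% = vehicle wells and 100% = reference agonist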
Target sequence (P35869 whole entry, looked up): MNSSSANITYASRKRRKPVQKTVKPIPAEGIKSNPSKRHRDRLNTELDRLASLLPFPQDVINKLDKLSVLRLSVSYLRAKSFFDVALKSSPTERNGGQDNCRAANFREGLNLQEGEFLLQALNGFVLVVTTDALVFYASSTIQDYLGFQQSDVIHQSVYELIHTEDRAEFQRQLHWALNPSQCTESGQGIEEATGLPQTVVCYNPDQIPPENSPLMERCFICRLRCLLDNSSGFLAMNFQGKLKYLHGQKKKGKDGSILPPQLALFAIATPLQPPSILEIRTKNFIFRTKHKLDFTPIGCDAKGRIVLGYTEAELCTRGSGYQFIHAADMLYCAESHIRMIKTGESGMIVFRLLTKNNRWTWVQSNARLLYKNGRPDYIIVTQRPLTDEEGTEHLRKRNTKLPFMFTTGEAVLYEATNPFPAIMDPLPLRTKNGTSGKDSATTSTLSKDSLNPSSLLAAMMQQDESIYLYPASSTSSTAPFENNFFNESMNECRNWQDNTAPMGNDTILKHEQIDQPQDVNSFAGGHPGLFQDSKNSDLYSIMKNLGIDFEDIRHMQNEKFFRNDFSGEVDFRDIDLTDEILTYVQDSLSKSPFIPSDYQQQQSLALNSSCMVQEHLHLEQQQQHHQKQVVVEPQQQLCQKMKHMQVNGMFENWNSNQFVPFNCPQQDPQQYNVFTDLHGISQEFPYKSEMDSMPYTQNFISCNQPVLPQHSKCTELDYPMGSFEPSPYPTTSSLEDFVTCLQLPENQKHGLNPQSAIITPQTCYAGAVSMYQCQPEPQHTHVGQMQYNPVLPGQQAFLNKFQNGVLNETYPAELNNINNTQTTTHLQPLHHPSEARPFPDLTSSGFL
AI-2 QS modul – modulators of Vibrio harveyi AI-2 quorum sensing system. Vibrio harveyi JMH597 AI-2 luminescence/OD600 ratio, 9 h; stronger effect = lower value; strain lacks LuxN and CqsS sensors; 0 = neutral-control median. activity change, % at 7.5 µM. 300,000 compounds, 0.4% hits. AID 2094; in the data active means activity change below about -75%, passing the limit was not always enough; inconclusive means no clear call, values can overlap the other calls;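 further: luminescence divided by OD600 gain over 9 h not by final OD600 alone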
NTR1 ag – activates human neurotensin receptor 1 | NTR1-U2OS beta-arrestin-GFP spot imaging, agonist mode | activation, % at 20 µM | 330,000 compounds, 0.17% hits | AID 493036;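 active means activation at or above 40% of the spot to cytoplasm intensity ratio, with at least 20 cells analyzed; inconclusive means wells under 20 cells, flagged as cytotoxic or low count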;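 further: 0% = DMSO without peptide and 100% = 100 nM NTR1 peptide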
Mot1-301 SUMO – blocks SUMOylation pathway, rescuing yeast Mot1-301 growth. S. cerevisiae Mot1-301 growth rescue, ATP luminescence, 38.5C; percent above DMSO median, 100 means doubled. 320,000 compounds, 1% hits. AID 2716. growth rescue, % at 18.8 µM;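 active means every valid replicate shows activation above 250% relative to neutral control wells; inactive means the rest, any valid replicate at or below 250%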;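 further: OY570 slx delta 5 strain wells were the positive control but not used for scaling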
H9c2 protect – modulators protecting cardiomyocytes from myocardial damage. H9c2 cardiomyocytes, H2O2 injury protection, ATPLite, 2 h. protection from H2O2 cell death, % at 20 µM. 360,000 compounds, 0.63% hits. AID 588492;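 active means compounds giving at least 50% protection of heart cells from peroxide-induced death in the single-dose screen, raw or plate-pattern-corrected value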;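 further: 0% = DMSO wells with peroxide and 100% = DMSO wells without peroxide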
JMH597 growth rt – retest: inhibitors of Vibrio harveyi JMH597 growth | 750 compounds, 1% hits | growth inhibition, % at 7.5 µM | shares compounds with AI-2 QS modul | OD600 absorbance, 9 h; lacks LuxN and CqsS sensors;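 active means every replicate shows growth inhibition above 50%; inconclusive means at least half, but not all, replicates pass that cutoff; inactive means fewer than half of replicates pass it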
BB721 lum counter – retest counter-screen: luminescence loss in constitutive-on quorum sensing strain BB721; shares compounds with AI-2 QS modul; Vibrio harveyi BB721 luminescence, 9 h; inhibition, % at 7.5 µM; 750 compounds, 95% hits; AID 2727;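 active means inhibition above about 80% in every replicate, not just on average, limit read from the data; inconclusive means at least half of replicates past the limit, but not all; inactive means fewer than half of replicates past the limit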
BB721 growth rt – retest Vibrio harveyi BB721 growth inhibition | shares compounds with AI-2 QS modul | OD600 absorbance, 9 h | growth inhibition, % at 7.5 µM | 750 compounds, 3% hits | AID 2728;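 active means every replicate shows growth inhibition above 50%; inconclusive means at least half but not all replicates above 50% inhibition; inactive means under half of replicates above 50% inhibition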
JMH597 AI-2 mod – Vibrio harveyi AI-2 signaling luminescence modulation – JMH597 strain, confirmation; inhibition, % at 7.5 µM; AID 2736; Vibrio harveyi JMH597 AI-2 quorum sensing luminescence, 9 h; luxN and CqsS knockout, AI-2 only; 750 compounds, 97% hits; shares compounds with AI-2 QS modul;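 active means every replicate shows more than 75% inhibition of signal versus neutral control wells; inconclusive means half to three quarters of replicates exceed 75% inhibition; inactive means fewer than half of replicates exceed 75% inhibition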
Numbers without * were called inactive; ? = inconclusive; . = not tested or not shown.

SMILES	NR3A LBD binder	AHR activator	AI-2 QS modul	NTR1 ag	Mot1-301 SUMO	H9c2 protect	JMH597 growth rt	BB721 lum counter	BB721 growth rt	JMH597 AI-2 mod
Cc1ccc(C2(C)NC(=O)N(CC(=O)NCCC3=CCCCC3)C2=O)cc1 (centres undefined)	0	1	-74	-4	.	-2	.	.	.	.
C(=C\c1nc(-c2cccnc2)no1)/c1ccccc1	-1	5	-95*	1	1	-1	29	98*	21	99*
CC(C)(C)c1ccc(/C=N/NC(=O)C2CCCC2)cc1	7	.	-83*	8	28	-6	32	96*	?	97*
COc1ccc(CC(=O)O/N=C(\N)c2ccc(OC)cc2)cc1	0	-2	-94*	2	5	-4	-13	97*	-62	98*
COc1ccc(CCN2C(=O)N[C@@H](C(C)C)C2=O)cc1	1	0	25	0	-7	1	.	.	.	.
O=C(O)c1ccc(N/N=C/C=C/c2ccccc2)cc1	4	7	-84*	-2	-2	-9	16	98*	63*	98*
O=C(Nc1ccc(Oc2ccc3ccccc3c2)cc1)c1ccco1	-2	-4	-96*	0	6	-17	31	99*	102*	99*
Cc1cc(NC(=O)CN2C(=O)c3ccccc3C2=O)no1	2	-3	?	0	-3	3	-2	84*	-5	87*
CC(C)Oc1cccc(-c2cc(C(=O)NN3CCOCC3)c3ccccc3n2)c1	-1	28	-5	0	698	0	.	.	.	.
CCn1c(=NC(=O)C2COc3ccccc3O2)sc2c(OC)ccc(OC)c21 (centres undefined)	3	6	11	16	9	-8	.	.	.	.
Cc1ccc(NC2CCCN(C(=O)c3ccc4[nH]ccc4c3)C2)cc1C (centres undefined)	1	18	29	4	-16	-4	.	.	.	.
O=C1c2ccccc2C(=O)C1c1ccc(O)cc1	3	-3	2	0	3	-2	.	.	.	.
Cc1ccc(S(=O)(=O)N/N=C\C=C\c2ccccc2)cc1	-32	0	-98*	0	30	4	51	100*	25	100*
CCC1(c2ccccc2)NC(=O)N(CC(=O)Nc2ccc(OC)nc2)C1=O (centres undefined)	-2	4	-88*	0	-11	5	2	90*	0	94*
O=C(NCc1ccc(Cl)cc1)c1cc2ccccn2n1	-1	2	-84*	-1	-4	12	36	92*	25	95*
N#Cc1nc(-c2cccs2)oc1NCc1ccc2c(c1)OCO2	-11	29	-85*	3	-11	-18	32	94*	32	96*
CCOC(=O)c1sc(NC(=O)Nc2ccc(Cl)cc2)cc1C	27*	18	20	10	10	-21	.	.	.	.
Cc1cccc2cc3c(NC(=O)C(C)C)nn(C)c3nc12	0	72*	29	2	3	1	.	.	.	.
O=C(O)c1ccc(NCc2cccc(Br)c2)cc1	-1	-1	-91*	-1	-3	9	28	98*	?	98*
O=C(CSc1nc2[nH]ncc2c(=O)[nH]1)Nc1ccccc1C(F)(F)F	1	3	20	-2	4	5	.	.	.	.
COc1ccc(CNC(=O)NC2CCCCC2)cc1	1	3	-87*	-1	21	-1	12	92*	13	95*
O=C(Nc1cccc(F)c1)c1ccc(S(=O)(=O)NCC2CCCO2)cc1 (centres undefined)	-30	0	11	0	19	-8	.	.	.	.
Cc1cccc(N=C2NC(=O)/C(=C/c3cccnc3)S2)c1C	4	47*	.	4	-4	0	.	.	.	.
CCCCC(CCc1ccccn1)C(=O)c1ccccc1 (centres undefined)	0	.	.	.	.	-3	.	.	.	.
Cc1ccc(NC(=O)c2ncn(CCCN3CCN(Cc4cccc5ccccc45)CC3)n2)cc1C	-11	.	.	.	.	-16	.	.	.	.
SMILES	NR3A LBD binder	AHR activator	AI-2 QS modul	NTR1 ag	Mot1-301 SUMO	H9c2 protect	JMH597 growth rt	BB721 lum counter	BB721 growth rt	JMH597 AI-2 mod
CCOC(=O)Nc1ccc(Oc2ccccc2)cc1	2	1	-95*	-1	-10	-3	25	99*	26	99*
COc1ccc(CNC(=O)Nc2cc(C)cc(C)c2)cc1	2	9	?	1	-3	7	7	96*	-6	97*
NNC(=O)c1cccnc1Oc1ccccc1	0	8	35	2	-23	2	.	.	.	.
C=CCSC1=N/C(=C\c2ccc(C(=O)O)cc2)C(=O)S1	-1	0	4	-1	-7	6	.	.	.	.
COCCNC(=O)C(c1ccc(F)cc1)N(Cc1cccs1)C(=O)CCC(=O)Nc1ccccn1 (centres undefined)	0	-1	20	0	-26	8	.	.	.	.
COc1ccccc1-c1sc2cc3c(cc2c1-c1ccc(OCCN2CCCCC2)cc1)OCO3	1	5	.	9	150	-35	.	.	.	.
Nc1nc(NCc2ccc(Cl)cc2)nc(NCCO)c1[N+](=O)[O-]	4	-2	20	-1	3	34	.	.	.	.
O=C(NCc1ccc(F)cc1)Nc1cccc(Cl)c1	-5	7	-94*	0	7	-9	17	98*	24	99*
O=C(CCNC(=O)c1ccc(Br)cc1)NCCCN1CCCC1=O	4	0	.	2	13	4	.	.	.	.
O=C(C[n+]1cc(Br)cc(Br)c1)c1ccc(Cl)cc1	-5	9	8	0	-3	2	.	.	.	.
O=c1c2c(-c3ccccc3)csc2nc2c3ccccc3c(NCCN3CCOCC3)nn12	-15	.	-96*	.	.	-37	76*	100*	?	100*
Cc1ccc(C(=O)NCc2ccco2)c(C)c1	0	.	7	0	14	-2	.	.	.	.
O=C(NCc1ccccc1F)Nc1ccc([N+](=O)[O-])cc1	-8	3	?	0	5	-16	15	91*	24	93*
CC1CC1C(=O)OCC(=O)NNC(=O)c1ccc([N+](=O)[O-])cc1 (centres undefined)	0	-1	.	0	0	12	.	.	.	.
COc1ccc(/C=N/Nc2ccc(C(=O)O)cc2)cc1OC	-2	3	-93*	0	-23	-6	-9	96*	7	97*
